The text below walks through data of ChEMBL document CHEMBL3433997, “St. Jude Leishmania screening dataset” (2016).

Common to all, as to assay type: functional
Assay [1] concerns the target Solute carrier family 2, facilitated glucose transporter member 1 (Homo sapiens) (UniProt P11166). As to the kind of experiment: ST_JUDE_LEISH: Cytotoxicity at 2uM final concentration against transgenic Leishmania Mexicana promastigotes LmGLUT1 that are glucose transport deficient and complemented with the human glucose transporter GLUT1. Activity is measured by DNA content using SYBR green in vitro.

The target in assay [2] is Hexose transporter 1 (Plasmodium falciparum) (UniProt O97467). As to the kind of experiment: ST_JUDE_LEISH: Cytotoxicity at 2uM final concentration against transgenic Leishmania Mexicana promastigotes LmPfHT that are glucose transport deficient and complemented with the Plasmodium falciparum hexose transporter. Activity is measured by DNA content using SYBR green in vitro.

Assay [3] deals with Glucose transporter (Leishmania mexicana) (UniProt O61059). As to the kind of experiment: ST_JUDE_LEISH: Cytotoxicity at 2uM final concentration against transgenic Leishmania Mexicana promastigotes LmGT2 that are glucose transport deficient and complemented with the L. Mexicana glucose transporter 2. Activity is measured by DNA content using SYBR green in vitro.

Chain of Solute carrier family 2, facilitated glucose transporter member 1 (Homo sapiens) (P11166 whole entry): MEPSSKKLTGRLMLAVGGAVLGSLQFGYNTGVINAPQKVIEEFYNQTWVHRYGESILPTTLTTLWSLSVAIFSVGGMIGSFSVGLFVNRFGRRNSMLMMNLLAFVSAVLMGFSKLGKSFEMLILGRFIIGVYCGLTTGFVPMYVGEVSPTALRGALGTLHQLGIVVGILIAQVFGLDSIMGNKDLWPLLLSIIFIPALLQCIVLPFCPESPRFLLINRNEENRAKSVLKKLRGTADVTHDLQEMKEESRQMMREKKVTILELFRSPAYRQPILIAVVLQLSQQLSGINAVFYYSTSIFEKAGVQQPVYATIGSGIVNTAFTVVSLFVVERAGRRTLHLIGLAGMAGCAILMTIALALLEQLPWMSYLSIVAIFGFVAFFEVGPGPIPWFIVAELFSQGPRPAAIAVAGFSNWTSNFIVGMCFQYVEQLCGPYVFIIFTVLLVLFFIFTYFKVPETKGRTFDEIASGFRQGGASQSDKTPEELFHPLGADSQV

Turning to `CCCC(CC)n1ccc2c3c(N)nc(N)nc3ccc21` (stereo not given), the values for the inhibition in assay [1], in assay [2] and in assay [3] were 70.5%, 76.3% and 57.8%, respectively.
On to `NCCNc1ccc([N+](=O)[O-])cc1C(=O)Nc1cccc(Cl)c1`, for which the inhibition came to 2.71% in assay [1], 4.41% in assay [2] and 2.22% in assay [3].
The like results for `CCN(CC)CCN(Cc1ccc(-c2ccc(C(F)(F)F)cc2)cc1)C(=O)Cn1c(CCc2cc(F)cc(F)c2)nc(=O)c2ccccc21` were, in that order, 1%, 1.07% and 1.47%.
Take `Oc1ccc(Cl)cc1-c1cc(C(F)(F)F)nc(-c2ccccc2)n1`: the inhibition in assay [1] amounted to 7.04%; in assay [2], 5.96%; in assay [3], 8.28%.
Taken in the same sequence, the figures for `CN(C)c1ccc(C=C2SC(=N)N(c3nccs3)C2=O)cc1` were 3.25%, 5.28% and 4.86%.
Taken in the same sequence, the figures for `CCC(C)(C)c1ccc(N2C(N)=NC(N)=NC2(C)C)cc1` were -2.05%, -1.28% and -2.78%.
`O=C(Cn1c(CCc2cccc(F)c2F)nc(=O)c2ccccc21)N(CCN1CCCCC1)Cc1ccc(-c2ccc(C(F)(F)F)cc2)cc1`: the inhibition in assay [1] was 6.02%; in assay [2], 4.32%; in assay [3] it was 4.32%.
On to `COc1ccc2nc3cc(Cl)ccc3c(NCCN3CCN(C)CC3)c2c1`, for which the inhibition was found to be 4.56% in assay [1], 3.95% in assay [2] and 3.79% in assay [3].
The like results for `CN1CCN(CC2(Nc3nccc(NCc4ccc(Cl)cc4Cl)n3)CCCCC2)CC1` were, in that order, 6.66%, 7.74% and 6.18%.
The like results for `COc1ccc(-c2cc3ncnc(N4CCN(CCN5CCCC5)CC4)c3s2)cc1` were, in that order, 2.34%, 0.99% and 0.9%.
For the compound `CC(C)C[C@H](NC(=O)c1cc2ccccc2s1)C(=O)N[C@H]1CCN(Cc2ccc(OCCN3CCNCC3)c3ccccc23)C1`, the inhibition in assay [1] was -0.59%; in assay [2], -2.98%; in assay [3], 0.51%.
The like results for `COc1ccc(Oc2cnc(N)nc2N)c(C(C)C)c1` were, in that order, 4.31%, 5.88% and 2.01%.
On to `CC(=O)C1=NN(c2ccc(Cl)cc2)C(c2cccs2)N1c1ccccc1` (stereo not given), for which the inhibition in assay [1] stood at 1.62%; in assay [2] it was 0.36%; in assay [3] it was 0.54%.
Taken in the same sequence, the figures for `COCCCNC(=O)C1CCN(C(c2ccc(Cl)cc2)c2ccc(Cl)cc2)CC1` were 2.3%, 3.44% and 4.61%.
Taken in the same sequence, the figures for `O=C(Nc1ccc(Cl)cc1F)N[C@H]1CCN(CCCCCNC(=O)C2CC2c2ccc(Cl)c(Cl)c2)C1` (stereo not given in full) were 8.35%, 8.26% and 8.63%.
The like results for `CCc1cn2c3c(cc(C(=O)N[C@@H](Cc4ccccc4)[C@H](O)CNCC(C)C)cc13)N(C)S(=O)(=O)CC2` were, in that order, 3.97%, 4.71% and 3.3%.
`O=C(/C=C/c1ccc(Cl)c(Cl)c1)NCCCCCN1CCC(NC(=O)Nc2cc(F)ccc2F)CC1`: the inhibition in assay [1] amounted to 2.34%; in assay [2], 2.81%; in assay [3] it was 6.16%.
Taken in the same sequence, the figures for `COc1ccc(Nc2cc(C)c3cc(NC(=O)c4ccncc4)ccc3n2)cc1` were 0.86%, 2.43% and 0.74%.
For `CC(Cc1ccc(OCc2ccccc2)cc1)Nc1nc(O)c2ccccc2n1` (stereo not given), the results for the inhibition in assay [1], in assay [2] and in assay [3] were 2.96%, 1.33% and 3.22%, respectively.
The like results for `Cc1ccc(NC(=O)c2cccc(CN3CCCN(Cc4cccc(O)c4)CC3)c2)cc1` were, in that order, -0.49%, 0.65% and 0.25%.
With `c1ccc(CN2CCC(Nc3ccc(-c4c[nH]nc4-c4ccccn4)nc3)CC2)cc1`, the values for the inhibition in assay [1], in assay [2] and in assay [3] were 4.32%, 4.84% and 4.12%, respectively.
Taken in the same sequence, the figures for `CCOC(=O)c1nc(-c2ccc(-c3ccccc3)cc2)[nH]c1N` were 3.98%, 2.89% and 2.52%.
The like results for `CCS(=O)(=O)Nc1ccc2[nH]cc(C3CCN(CCC4CCN(C(=O)/C=C/c5ccc(Cl)c(Cl)c5)CC4)CC3)c2c1` were, in that order, 2.73%, 4.42% and 1.91%.
Taken in the same sequence, the figures for `c1ccc([C@H]2CN3CCSC3=N2)cc1` were -0.53%, 2.58% and -0.34%.
For the compound `COc1ccc(NC(=O)N2CCN(CCCCCNC(=O)/C=C/c3ccc(C(F)(F)F)cc3)CC2)cc1Cl`, the results for the inhibition in assay [1], in assay [2] and in assay [3] were 2.21%, 1.82% and 1.35%, respectively.
Taken in the same sequence, the figures for `CC(C)(C)c1ccc(NC(=O)c2ccc(CN3CCCN(Cc4ccsc4)CC3)cc2)cc1` were 9.06%, 10.4% and 11.9%.
The like results for `O=C(NC1CC1)c1ccc(N2CCOc3ccc(Cl)cc32)s1` were, in that order, 2.19%, 1% and 1.54%.
The like results for `N=C(NCCCCCCCCNC(=N)Nc1ccc(Cl)cc1)Nc1ccc(Cl)cc1` were, in that order, 5.92%, 0.99% and 8.78%.
As to `CCCCCC(C)C(C)c1cc(O)c2c(c1)OC(C)(C)CC2(O)c1ccccn1` (stereo not given), the inhibition in assay [1] came to 1.35%; in assay [2] it was 2.79%; in assay [3] it was 3.05%.
Taken in the same sequence, the figures for `Cc1cccc(-c2ccc(NC(=O)Nc3ccc4nccc(N5CCN(C)CC5)c4c3)cc2C)n1` were 8.09%, 5.32% and 3.13%.
The like results for `CCOc1ccc(Nc2ccc3nonc3c2S(=O)(=O)Nc2ccc(OCC)cc2)cc1` were, in that order, -0.07%, -0.32% and -0.61%.
Consider `Cc1ccccc1C1CCN(c2ccc(C(=O)Nc3ccccc3)cn2)CC1`, for which the inhibition in assay [1] is -0.55%; in assay [2] it was -0.98%; in assay [3] it was -5.64%.
As to `COc1cc(C=C(C2=NC(=O)CS2)c2nc3cccnc3n2C)ccc1O`, the inhibition in assay [1] came out at 5.2%; in assay [2] it was 5.56%; in assay [3], 4.82%.
On to `N#Cc1ccc2c(c1)CN(CCC1CCC(NC(=O)c3cc4ccccc4cc3N)CC1)CC2` (stereo not given), for which the inhibition in assay [1] stood at 5.84%; in assay [2], 5.45%; in assay [3], 3.13%.
Consider `COc1cc(CC2c3cc(O)c(Cl)cc3CCN2C)c(OC)cc1C` (stereo not given), for which the inhibition came out at 3.63% in assay [1], 4.4% in assay [2] and 5.31% in assay [3].
